# High-throughput results (PubChem BioAssay)
# STK33 kin inh = human STK33 kinase inhibition | actives 0.44% (n = 27,000) | inhibition, % at 12.5 µM | Q9BYT3 | ADP-Glo luminescence, MBP substrate; in the data active = inhibition above about 20%; inconclusive = no clear call, values can overlap the other calls
# Target sequence (Q9BYT3 whole entry, looked up): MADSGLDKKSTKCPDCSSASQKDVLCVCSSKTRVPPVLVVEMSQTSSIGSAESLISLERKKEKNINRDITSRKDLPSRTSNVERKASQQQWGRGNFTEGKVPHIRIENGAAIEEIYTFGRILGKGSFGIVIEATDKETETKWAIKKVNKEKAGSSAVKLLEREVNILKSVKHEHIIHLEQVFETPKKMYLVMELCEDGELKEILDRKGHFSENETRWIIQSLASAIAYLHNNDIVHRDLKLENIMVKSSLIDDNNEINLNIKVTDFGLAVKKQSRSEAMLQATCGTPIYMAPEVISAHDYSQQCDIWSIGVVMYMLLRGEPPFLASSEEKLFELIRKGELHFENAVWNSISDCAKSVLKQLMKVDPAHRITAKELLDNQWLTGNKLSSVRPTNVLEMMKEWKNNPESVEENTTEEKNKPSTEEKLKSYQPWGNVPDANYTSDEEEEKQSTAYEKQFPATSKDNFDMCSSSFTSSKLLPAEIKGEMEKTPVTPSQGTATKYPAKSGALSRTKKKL
# NOMO-1 viab = STK33 inhibitor candidate reducing NOMO-1 cell viability; NOMO-1 AML viability, CellTiter-Glo luminescence, 72 h; inhibition, % (test concentration not listed); actives 7.5% (n = 37,000); AID 2330; in the data active = inhibition above about 80%; inconclusive = no clear call, values can overlap the other calls
# PD-1 reverse act = activators reversing PD-1 mediated T-cell inhibition; primary human CD4 T cells, PD-L1 beads, CellTiter-Glo 96 h; 29,000 tested, under 10 active; AID 2316; activation, % (concentration not given with the values); call rule not given here;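 note: 0% = median vehicle wells and 100% = positive control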
# * = called active by the depositor; ? = inconclusive; . = no result given. This excerpt belongs to a sample that is enriched for hits.
SMILES,STK33 kin inh,NOMO-1 viab,PD-1 reverse act
C[C@@H]1CN([C@@H](C)CO)C(=O)c2cc(N(C)C)ccc2O[C@@H]1CN(C)Cc1ccc(C(=O)Nc2ccccc2N)cc1,.,110.4*,-3.1
COc1ccc(OC)c(NC(=O)CSc2nnnn2-c2ccccc2)c1,-3.8,10.3,-2.2
O=C1C(=O)N(CCN2CCOCC2)C(c2ccc(Cl)cc2)C1C(=O)c1ccco1 (stereo not given),-5.0,-1.2,0.5
O=C(CCN1C(=O)C2C3C=CC(C3)C2C1=O)Oc1cccc2cccnc12 (stereo not given),-0.9,113.3*,-12.6
O=C(Nc1ccccc1)/C(=C/c1ccccc1)NC(=O)c1ccccc1,.,14.7,1.0
O=C(NCCCN1CCOCC1)Nc1ccc(Cl)cc1,-0.1,12.4,.
O=C(CSc1nc2ccc([N+](=O)[O-])cc2[nH]1)Nc1cc(C(F)(F)F)cc(C(F)(F)F)c1,-9.1,129.8*,-11.7
Cc1ccc(OCC(=O)Nc2ccc3oc(-c4ccc(F)cc4Cl)nc3c2)cc1,0.1,45.7,-2.4
C[C@@H]1CN([C@H](C)CO)C(=O)Cc2cc(NC(=O)Nc3ccc(C(F)(F)F)cc3)ccc2O[C@@H]1CN(C)Cc1ccc2c(c1)OCO2,1.0,115.0*,-9.0
CCC(C)C(O)C(C)(O)/C=C/C1=CC2=C(Cl)C(=O)C(C)(O)C(O)C2CO1 (stereo not given),-2.5,12.3,1.5
CCCc1ccc(O)c(N)c1,.,123.8*,-6.6
C[C@H](CO)N1C[C@H](C)[C@@H](CN(C)Cc2ccc(C(=O)Nc3ccccc3N)cc2)Oc2c(NC(=O)C3CCOCC3)cccc2C1=O,.,22.5,1.3
CCOC(=O)c1cc(COc2ccc3oc4ccccc4c3c2)c(C)o1,-0.7,32.1,.
CCc1cccc(OCC(=O)Nc2cccc(-c3nnc(-c4ccccc4)o3)c2)c1,6.3,21.2,3.0
C[C@@H]1CN([C@H](C)CO)C(=O)c2cc(NC(=O)Cc3cn(C)c4ccccc34)ccc2O[C@H]1CN(C)Cc1ccc(C(=O)Nc2ccccc2N)cc1,.,22.5,-0.3
C[C@@H]1CN([C@@H](C)CO)C(=O)c2cc(NC(=O)Nc3ccc4c(c3)OCO4)ccc2O[C@@H]1CN(C)Cc1ccc(Cl)c(Cl)c1,1.6,95.3*,1.6
Cc1cc(C)c2nc(-c3ccccn3)cc(C(=O)NCCc3ccc(S(N)(=O)=O)cc3)c2c1,6.0,26.5,-1.1
O=C(NCc1n[nH]c(=O)c2ccccc12)c1cc2ccccc2oc1=O,5.6,.,.
C[C@H](CO)N1C[C@H](C)[C@@H](CN(C)C(=O)Nc2cccc3ccccc23)Oc2c(NC(=O)c3nc4ccccc4s3)cccc2C1=O,.,98.8*,-3.8
CCCCCCCC(=O)CCc1ccc(O)c(OC)c1,-2.2,.,.
Cc1nc(SCC(=O)NCc2ccccc2)c2c(C)c(C)sc2n1,3.7,23.5,0.9
COc1cc(C(=O)Nc2cc(-c3nc4ncccc4o3)ccc2C)ccc1OCc1ccc(Cl)cc1,-0.7,112.4*,-10.6
Cc1ccc(S(=O)(=O)N(C)C[C@@H]2Oc3c(NC(=O)c4nc5ccccc5s4)cccc3C(=O)N([C@H](C)CO)C[C@H]2C)cc1,.,?,-0.9
COc1ccc(NC(=O)c2cc(-c3ccccn3)nc3c(C)cc(C)cc23)c([N+](=O)[O-])c1,0.1,68.3,.
Cc1cccc(OCC(=O)Nc2ccc(Cl)c(-c3nc4ccccc4s3)c2)c1,-1.5,29.8,1.8
SMILES,STK33 kin inh,NOMO-1 viab,PD-1 reverse act
C[C@@H]1CCCCO[C@@H](CN(C)S(=O)(=O)c2ccc(Cl)cc2)[C@@H](C)CN([C@H](C)CO)C(=O)c2cc(NC(=O)c3ccccc3)ccc2O1,-2.6,87.6*,-4.3
C[C@H]1CN([C@@H](C)CO)C(=O)c2cccc(NC(=O)Nc3ccc4c(c3)OCO4)c2O[C@@H]1CN(C)Cc1ccc2c(c1)OCO2,.,6.0,.
CC(C)(C)c1ccc(OCC(=O)Nc2ccc(C(=O)Nc3ccccc3C(=O)O)cc2)cc1,1.9,-3.0,1.8
O=C(CCCOc1ccc(Cl)cc1Cl)Nc1ccc2c(c1)OCCO2,.,9.5,-0.4
C[C@H]1CN([C@@H](C)CO)C(=O)c2cc(NC(=O)NC3CCCCC3)ccc2O[C@H]1CN(C)Cc1ccc2c(c1)OCO2,.,101.6*,-1.7
Nc1nonc1-c1ccccc1,.,14.7,0.1
C[C@H]1CN([C@@H](C)CO)C(=O)Cc2cc(NC(=O)Nc3ccccc3)ccc2O[C@@H]1CN(C)C(=O)Nc1ccc(C(F)(F)F)cc1,0.7,10.2,0.1
O=C(CSc1nc2ccccc2o1)Nc1ccc(I)cc1,0.5,24.3,.
COc1cccc(-c2cc(C(=O)NCc3ccco3)c3cc(C)cc(C)c3n2)c1,0.8,10.1,.
Cc1cc(I)ccc1NC(=O)Cn1c([N+](=O)[O-])cnc1C,-5.0,-2.0,0.6
C=C1C(=O)O[C@@H]2C3O[C@]3(C)CC/C=C(/C)CC[C@@H]12 (stereo not given in full),0.8,107.5*,.
COc1ccc(-c2nnc(SCC(=O)Nc3cccc(C(C)=O)c3)n2-c2ccccc2)cc1,0.4,-4.9,.
C[C@H]1O[C@@H](O[C@H]2CC[C@@]3(C)C(CC[C@]4(C)C3CC=C3C5CC(C)(C)CC[C@]5(C(=O)O)CC[C@]34C(=O)O)C2(C)C)[C@H](O)[C@@H](O)[C@@H]1O (stereo not given in full),-9.0,.,.
COc1ccc(NC(=O)c2ccccc2NC(=O)COc2cccc(OC)c2)cc1,2.7,13.8,0.2
Cc1cc(=O)[nH]c(SCC(=O)Nc2ccc(Br)cc2F)n1,-1.0,-4.9,0.4
C[C@H](CO)N1C[C@H](C)[C@H](CN(C)Cc2ccc(Cl)c(Cl)c2)Oc2ccc(NC(=O)Nc3ccc(C(F)(F)F)cc3)cc2C1=O,.,124.7*,-0.5
C=C1C(=O)O[C@H]2[C@H]1[C@@H](OC(=O)C(C)CO)C[C@@]1(C)[C@H](O)CCC(=O)[C@H]21 (stereo not given in full),-3.3,.,.
Cc1c(C(=O)Nc2nnc(SC/C=C/c3ccccc3)s2)oc2ccccc12,-2.1,26.8,.
CCOC(=O)CSc1n[nH]c(-c2ccc(Cl)cc2)n1,-3.9,118.6*,-0.5
C[C@H](CO)N1C[C@H](C)[C@@H](CN(C)C(=O)Nc2ccccc2)Oc2c(NC(=O)c3nc4ccccc4s3)cccc2C1=O,.,14.4,-1.9
C[C@H](CO)N1C[C@H](C)[C@@H](CN(C)Cc2ccc(Oc3ccccc3)cc2)Oc2ccc(NC(=O)Nc3ccc(F)cc3)cc2C1=O,.,29.2,0.1
O=S(=O)(Cc1nc(-c2ccccc2Cl)cs1)c1cccs1,0.4,0.3,2.3
CCc1nc2c(cnn2-c2ccccc2)c(=O)n1CCc1ccccc1,.,113.2*,-0.6
C[C@@H]1CN([C@@H](C)CO)C(=O)c2cc(NC(=O)C3CCCCC3)ccc2O[C@@H]1CN(C)Cc1ccc(Oc2ccccc2)cc1,.,115.2*,0.1
C/C=C(\CO)C(=O)O[C@H]1[C@H](O)[C@@H](C(=O)OC)O[C@@H]2C[C@H]3OC(n4cnc5c(N)ncnc54)[C@H](OC)[C@H]3O[C@]21O (stereo not given in full),-4.6,12.1,2.8
CC(C)Cn1c(SCC(=O)c2ccc(Cl)cc2)nc2ccccc2c1=O,-0.3,50.6,-0.1
CS(=O)(=O)N(CC(=O)Nc1ccc(F)cc1)c1ccc(Cl)c(Cl)c1,-1.6,8.9,-2.4
